Consider 40 compounds from PubChem BioAssay (NCATS).

Inconclusive results are not listed. A call without a number means that no potency is given here. The source made the active and inactive calls. Calls follow the shape of the dose curve; as a rule, active = well fitted cell-killing curve with a large enough effect; inconclusive = small, poorly fitted or top-dose-only effect, or effect the other way; inactive = flat fitted curve, though single readings scatter.

The test in a line: qHTS assay for cell viability of the p53RE-bla HCT-116 cell line (AID 743292). Also: nearly all actives have a fitted effect of over 55% in size. Conditions: p53RE-bla HCT-116 viability, ATP luminescence, 16 h; series mostly up to 95 µM. From the text:
U.S. Tox21 Program National Center for Advancing Translational Sciences [NCATS] NIH Chemical Genomics Center [NCGC] U.S. Environmental Protection Agency [EPA] National Institutes of Environmental Health Sciences [NIEHS] National Toxicology Program [NTP] U.S. Food and Drug Administration [FDA] Tox21 Assay Overview: The CellTiter-Glo Luminescent Cell Viability Assay (Promega, Madison, WI) is a homogeneous method to determine the number of viable cells in culture based on quantitation of the ATP present, which signals the presence of metabolically active cells. This cell viability assay was used to screen environmental chemicals in the CellSensor p53RE-bla HCT-116 cell line (Invitrogen).
Tox21 Assay Protocol Summary: Cell viability after compound treatment was measured using a luciferase-coupled ATP quantitation assay (CellTiter-Glo viability assay, Promega, Madison, WI) in CellSensor p53RE-bla HCT-116 cell line (Invitrogen). Total intracellular ATP content corresponds to the number of metabolically competent cells after compound treatment. The cells were dispensed at 4,000 cells/5 uL/well in 1,536-well white/solid bottom assay plates using a Flying Reagent Dispenser (Aurora Discovery, San Diego, CA). The cells were incubated for 5 h at 37 C, followed by the addition of 23 nL of compounds dissolved in DMSO, positive controls or DMSO only using a pintool work station (Kalypsys, San Diego, CA). The assay plates were incubated for 16 h at 37 C, followed by the addition of 5 uL/well of CellTiter-Glo reagent. After 30 min incubation at room temperature, the luminescence intensity of the plates was measured using a ViewLux plate reader (PerkinElmer, Shelton, CT).
(In general: qHTS replaces the single test concentration by a dilution series.)
Turning to `C(=C/c1ccccc1)/c1ccccc1`, the Potency result is “inactive”. For `CC(C)CCOC(=O)/C=C/c1ccccc1` the value was “inactive”; for `Nc1cc(Cl)c([N+](=O)[O-])cc1O`, “inactive”. With `NS(=O)(=O)O`, the Potency entry was “inactive”. For `Cc1ccc(Cl)cc1N` the value was “inactive”. For `FC(F)(F)c1ccccc1Cl`, the Potency entry was “inactive”. For `CC(=O)c1cc(C)oc1C` the value was “inactive”; for `CC(=O)Nc1ccc(N)cc1`, “inactive”. Next, `S=C([S-])NCCNC(=S)[S-].[Zn+2]`: “inactive”; `c1ccc(Oc2ccccc2)cc1`: “inactive”.

With `C=Cc1ccccc1C=C`, the Potency entry was “inactive”.

Consider `CC(C)c1ccccc1`, for which the Potency result is “inactive”. Consider `Cc1ccc(C(=O)O)cc1`, for which the Potency entry is “inactive”. On to `CCCCC(C=O)CC` (stereo not given), for which the Potency entry is “inactive”. Turning to `O=C(O)c1c(Cl)cccc1Cl`, the Potency entry was “inactive”. As to `C1CCOC1`, the Potency entry was “inactive”.

Regarding `Nc1cccc(N)c1`, the Potency result is “inactive”. For the compound `Nc1cccc(S(=O)(=O)O)c1`, the Potency entry was “inactive”.

Turning to `O=C1OC(=O)c2c(Cl)c(Cl)c(Cl)c(Cl)c21`, the Potency result is “inactive”. As for `Cc1ccc(N(C)C)cc1`, the Potency result is “inactive”. For `NC(=O)c1ccccc1[N+](=O)[O-]` the value was “inactive”; for `Cc1ccccc1C=O`, “inactive”; for `FC(F)(F)c1cccc(Cl)c1`, “inactive”. Consider `CCNc1cc(O)ccc1C`, for which the Potency result was “inactive”. Turning to `FB(F)F`, the Potency result was “inactive”. For the compound `Cc1cc(C)c(N)cc1C`, the Potency entry was “inactive”. Regarding `C=C(C)OC(C)=O`, the Potency result is “inactive”. Next, `COC(=O)CC#N`: “inactive”; `Cc1cccc(Br)c1`: “inactive”. For `O=C1NC(=O)c2cc([N+](=O)[O-])ccc21` the value was “inactive”; for `CC(C)=CCl`, “inactive”. For `CC(=O)C1(C)CC2=C(CCCC2(C)C)CC1C` (stereo not given) the value was “inactive”; for `NCCCCCCN`, “inactive”; for `O=[N+]([O-])c1ccc2nc[nH]c2c1`, “inactive”. In the case of `C=C(C)C(N)=O`, the Potency result was “inactive”. Next, `CCOCCOCC`: “inactive”. With `CCCCOCCOCCSC#N`, the Potency entry was “inactive”. As to `O=[N+]([O-])c1ccc(CCO)cc1`, the Potency entry was “inactive”. Regarding `c1ccc2[nH]cnc2c1`, the Potency entry was “inactive”. Consider `Cc1cccc2cccnc12`, for which the Potency entry is “inactive”.
